The panel holds about 83,000 compounds, 20% with a hit somewhere; the sample as a whole holds those more often.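 The endpoint reported here, percent growth, reads 100 for growth as untreated, 0 for no net growth and -100 for all cells dead.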 A number with no mark means an inactive call. Activity calls are given as the source filed them. The calls were made as follows: active = growth percent below 10; inactive = the rest.
System: HL-60(TB) leukemia
Experiment: NCI-60 one-dose screen, 48 h (100 = growth as untreated, 0 = no growth, -100 = all killed)
Conditions: 10 µM unless noted

SMILES	growth
N#Cc1c(-c2cccs2)cc(-c2cnccn2)nc1SCC(=O)N/N=C/c1cccs1	96.2%
Cc1ccc(C2=Nn3c(nnc3-c3ccccc3)SC2)cc1	7.74% (active)
O=C1Nc2ccccc2Oc2ccc(S(=O)(=O)CC3CO3)cc21 (stereo unspecified)	0.252% (active)
CNC1CCc2c(sc(NC(=O)c3ccc(C(C)(C)C)cc3)c2C(N)=O)C1 (stereo unspecified)	-69.3% (active)
CC(C)(C)n1cc(-c2ccnc(NCCCNS(=O)(=O)c3cccc(F)c3)n2)c(-c2ccc(Cl)c(O)c2)n1	128%
CC(=O)Nc1cccc(-n2cnc3cc(-c4ccc(O)cc4)ccc32)c1	6.68% (active)
CN(Cc1ccccc1)S(=O)(=O)/N=C1\NC(=O)NC1=C(Cl)Cl	-29.8% (active)
NS(=O)(=O)c1ccc(Nc2nc(N/N=C/c3c[nH]c4ccccc34)nc(Nc3ccccc3)n2)cc1	34.4%
Cc1cc(S(=O)(=O)N(C)C)cc(NCC(=O)NC(=O)NCC(C)C)c1C	128%
CCc1cc2c(cc1Cl)nc1c(=O)[nH]c(=O)nc-1n2CCOCC(C)(C)C	82%
Cc1ccc(-c2cc3nc(C(Cl)Cl)nc(-c4ccco4)n3n2)cc1	-11.9% (active)
CCC(=O)Nc1ccc(-c2nc(-c3cccc(O)c3)c(-c3ccnc(Br)c3)[nH]2)cc1	35.6%
C[C@@H](Nc1c(C#N)cnc2ccc(-c3cnc(N)nc3)cc12)c1ccccc1	8.49% (active)
CC(=O)C1=C(C)NC(NN)=NC1c1cccc(Cl)c1 (stereo unspecified)	115%
CN1CCN(c2ccc(Nc3nc(NCCNC(=O)c4ccc(F)cc4)c4sccc4n3)cc2)CC1	34.3%
Cc1nc2cnc(N)c(C#Cc3cncc(C(=O)Nc4ccc(Cl)c(C(F)(F)F)c4)c3)c2nc1C	15.8%

SMILES	growth
CCCC(=O)NC(c1cccc(N(C)C)c1)c1cc(C)c2cccnc2c1O (stereo unspecified)	0.32% (active)
COc1cccc(-c2nn(-c3ccccc3)cc2-c2ccnc(N3CCN(C(=O)Nc4ccc(F)cc4)CC3)c2)c1	11.2%
Nc1ccccc1NC(=O)c1ccc(NC(=O)C/C=C/c2cccnc2)cc1	12.6%
O=c1[nH]c(CNc2ccc(NCc3c(-c4ccccc4)no[n+]3[O-])cc2)nc2c1cnn2-c1ccccc1	63.1%
COc1ccc(C2CC(c3cccc(Nc4nc(Cl)nc5cc(OC)c(OC)cc45)c3)=Nc3c(N)nc(N)nc3N2)cc1 (stereo unspecified)	47.4%
O=C1[C@@H]2Cc3c([nH]c4ccccc34)[C@H](c3ccc(Br)cc3)N2C(=O)CN1C1CCN(Cc2c(Cl)cccc2Cl)CC1	-79% (active)
C/C(=C(/C)C1CC1CCNC1CCC(NC(=O)OC(C)(C)C)CC1)c1ccccc1 (stereo unspecified)	56.6%
CC[C@@](C)(NC(=O)C(C)(C)NC(=O)[C@@H](NC(=O)[C@@H]1CCCN1C(=O)C(C)(C)NC(=O)[C@H](CC(C)C)NC(=O)CNC(=O)C(C)(C)NC(=O)[C@@H](NC(=O)C(C)(C)NC(=O)[C@H](CCC(N)=O)NC(=O)[C@H](C)NC(=O)C(C)(C)NC(=O)[C@H](C)NC(=O)C(C)(C)NC(=O)[C@@H]1CCCN1C(=O)C(C)(C)NC(C)=O)C(C)C)C(C)C)C(=O)N[C@@H](CCC(N)=O)C(=O)N[C@@H](CCC(N)=O)C(=O)N[C@H](CO)Cc1ccccc1	-50.8% [4.25 µM] (active)
CSc1ccc(/C(=N/N=C(N)N)c2ccc(Cl)cc2)cc1	-45.1% (active)
Cn1ccnc1C(=O)/C=C/c1ccc(CNC(=O)c2c(F)c(F)c(F)c(F)c2F)cc1	20%
Clc1ccc(N/N=c2/oc3ccccc3cc2-c2cc3ccccc3[nH]2)cc1	88.7%
COc1cccc2cc(-c3cc4ccccc4[nH]3)/c(=N\NC(=O)c3ccc(Cl)cc3)oc12	-11.8% (active)
COc1ccc([C@@H]2c3[nH]c4ccccc4c3C[C@H]3C(=O)N(C4CCN(CC5CCCCC5)CC4)CC(=O)N23)c(OC)c1	47.7%
COc1cccc(/C=C/C(=O)c2ccc(NC(=O)COc3cccc4cccnc34)cc2)c1	80.5%
CC(=O)N(O)CCCCCNC(=O)CCC(=O)N(O)CCCCCNC(=O)CCC(=O)N(O)CCCCCN(CCCCCCCCCC[P+](c1ccccc1)(c1ccccc1)c1ccccc1)CCCCCCCCCC[P+](c1ccccc1)(c1ccccc1)c1ccccc1	-25.7% (active)

Source: PubChem BioAssay (NCI)
